The results in this text go back to ChEMBL document CHEMBL3433997, “St. Jude Leishmania screening dataset” (2016).

Format in all cases: functional
The target in assay [1] is Solute carrier family 2, facilitated glucose transporter member 1 (Homo sapiens) (UniProt P11166). Nature of the assay: ST_JUDE_LEISH: Cytotoxicity at 2uM final concentration against transgenic Leishmania Mexicana promastigotes LmGLUT1 that are glucose transport deficient and complemented with the human glucose transporter GLUT1. Activity is measured by DNA content using SYBR green in vitro.
Chain of Solute carrier family 2, facilitated glucose transporter member 1 (Homo sapiens) (P11166 whole entry): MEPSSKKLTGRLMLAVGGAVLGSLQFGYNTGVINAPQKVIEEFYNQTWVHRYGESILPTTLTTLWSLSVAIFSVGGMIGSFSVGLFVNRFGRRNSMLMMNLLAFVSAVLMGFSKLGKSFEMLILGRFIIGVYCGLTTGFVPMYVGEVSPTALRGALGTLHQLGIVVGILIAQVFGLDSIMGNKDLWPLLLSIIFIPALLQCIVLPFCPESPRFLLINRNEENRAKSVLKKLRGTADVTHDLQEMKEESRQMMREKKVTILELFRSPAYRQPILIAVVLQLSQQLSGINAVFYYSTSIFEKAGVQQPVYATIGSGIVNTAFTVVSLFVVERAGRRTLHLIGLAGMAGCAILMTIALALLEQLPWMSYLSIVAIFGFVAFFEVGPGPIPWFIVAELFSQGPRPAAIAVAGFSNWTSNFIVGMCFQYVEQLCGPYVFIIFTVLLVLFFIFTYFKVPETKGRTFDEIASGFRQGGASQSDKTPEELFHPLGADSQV

Assay [2] addresses Hexose transporter 1 (Plasmodium falciparum) (UniProt O97467). The assay is described as follows: ST_JUDE_LEISH: Cytotoxicity at 2uM final concentration against transgenic Leishmania Mexicana promastigotes LmPfHT that are glucose transport deficient and complemented with the Plasmodium falciparum hexose transporter. Activity is measured by DNA content using SYBR green in vitro.

Assay [3] deals with Glucose transporter (Leishmania mexicana) (UniProt O61059). Nature of the assay: ST_JUDE_LEISH: Cytotoxicity at 2uM final concentration against transgenic Leishmania Mexicana promastigotes LmGT2 that are glucose transport deficient and complemented with the L. Mexicana glucose transporter 2. Activity is measured by DNA content using SYBR green in vitro.

“And” between values parts separate entries of the source, which are not always exact repeats. Equal entries are not always repeated.

On to `Oc1cccc(C2CCCN(Cc3cccc4cc[nH]c34)C2)c1` (stereo unspecified), for which the inhibition in assay [1] was found to be 2.13%; in assay [2] it was 4%; in assay [3] it was 3.75%.

Turning to `O=C(/C=C/c1ccc(Cl)c(Cl)c1)NCC1CCC(N2CCC(c3c[nH]c4ccccc34)CC2)CC1` (stereo unspecified), the inhibition is 5.53% in assay [1], 11.2% in assay [2] and 0.18% in assay [3].

In the case of `COc1ccc(CN2CCN(CCOC(c3ccc(F)cc3)c3ccc(F)cc3)CC2)c(O)c1`, the inhibition in assay [1] was 6.6%; in assay [2] it was 3.26%; in assay [3], 2.85%.

`c1ccc2c(NCCCCCCNc3c4ccccc4nc4ccccc34)c3ccccc3nc2c1`: the values for the inhibition in assay [1], in assay [2] and in assay [3] were 5.54%, 6.29% and 4.31%, respectively.

As for `CCCCCCC(C)c1cc(O)c2c(c1)OC(C)(C)c1ccncc1-2` (stereo unspecified), the inhibition in assay [1] was 1.12%; in assay [2] it was 0.89%; in assay [3], -1.19%.

Regarding `S=C(Nc1ccccc1Cl)NC1CCC(CN2CCC(c3c[nH]c4ccccc34)CC2)CC1` (stereo unspecified), the inhibition in assay [1] was found to be 5.7%; in assay [2], 8.06%; in assay [3] it was 3.34%.

For the molecule `O=C(c1ccccc1)C1CC1CN1CC=C(c2c[nH]c3ccccc23)CC1` (stereo unspecified), the values for the inhibition in assay [1], in assay [2] and in assay [3] were 2.08%, 0.92% and 8.35%, respectively.

With `C/C=C1\CN2CC[C@H]1C[C@@H]2[C@@H](O)c1ccnc2ccc(O)cc12`, the inhibition was found to be 2.02% in assay [1], 1.55% in assay [2] and 2.5% in assay [3].

Consider `O=C(Nc1ccccc1Cl)NC1CCC(CN2CCC(c3c[nH]c4ccccc34)CC2)CC1` (stereo unspecified), for which the inhibition in assay [1] was 4.02% and 5.1%; in assay [2] it was 3.83% and 5.22%; in assay [3] it was -1.83% and 3.04%.

For `C/C=C1\CN2CC[C@H]1C[C@H]2[C@H](O)c1ccnc2ccc(OC)cc12`, the inhibition was 10% and 3.4% in assay [1]; 9.89% and 3.71% in assay [2]; 9.9% and 2.84% in assay [3].

In the case of `Fc1ccc(N(c2nc(-c3cc(F)cc(C(F)(F)F)c3)cs2)C2CCNCC2)cc1`, the inhibition in assay [1] was -1.03%; in assay [2] it was -0.75%; in assay [3] it was -1.46%.

In the case of `O=C(/C=C/c1ccc(Cl)c(Cl)c1)N1CCC(CN2CCC(c3c[nH]c4cc5c(cc34)OCO5)CC2)CC1`, the inhibition stood at 5.54% in assay [1], 4.93% in assay [2] and 3.71% in assay [3].
